A short description of experiment [1]: Cell Viability - N2a (AID 540).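 Note: cells exposed to compound for 40 h at 37 °C; plate controls were DMSO alone for no effect and tamoxifen control for full effect; nearly all actives have a fitted effect of over 45% in size.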 The following applies: N2a mouse neuroblastoma cell viability; at 92.2 µM (top of the series). An outline of the steps:
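N2a mouse neuroblastoma, 1500 cells/well, 5 hr settle; compound 40 hr, 37 °C; CellTiter-Glo 20 min RT; luminescence; Hill-fit AC50.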

Experiment [2] is described as follows: Cellular Toxicity (caspase-3) HepG2 (AID 654).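 Note: cells exposed to compound for 16 hours before reading; 0% = DMSO alone and 100% = caspase signal from 100 µM tamoxifen.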 An outline of the steps: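 Luminescent Caspase-Glo 3/7 readout after 16 hr compound exposure of human hepatocellular carcinoma HepG2 cells at 37 °C; qHTS concentration-response, normalized DMSO = 0%, 100 uM tamoxifen = 100%; AC50 by standard Hill equation.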
The nature of experiment [3]: Cellular Toxicity (caspase-3) Hek293 (AID 664).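 Note: cells exposed to compound for 16 h at 37 °C before readout.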 An outline of the steps:
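Luminescent Caspase-Glo 3/7 readout (aminoluciferin release) in HEK293 cells after 16 h compound treatment, 37 °C. Normalization: DMSO = basal, 100 uM tamoxifen = 100% stimulation. Concentration-response fitted with standard Hill equation for AC50.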

A short description of experiment [4]: MultiTox-Fluor Cytotoxicity Assay - LYMP1-002 - Live Cells (AID 955). Note: % is set by controls: 0 for no effect and ±100 for the full control effect. In outline: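 LYMP1-002 lymphoblastoid cells; 2500 cells/well; 16 hr compound exposure, 37 C; MultiTox-Fluor reagent 60 min RT; live-cell fluorescence Ex/Em=405/510; qHTS concentration-response, Hill-equation AC50; tetraoctylammonium bromide positive control.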
Experiment [5] in a line: MultiTox-Fluor Cytotoxicity Assay - LYMP1-002 - Dead Cells (AID 960).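 Note: 0% = DMSO and 100% = tetraoctylammonium bromide; nearly all actives have a fitted effect of over 60% in size.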 An outline of the steps:
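Readout: fluorescence at 485/520 from cell-impermeant bis-AAF-R110 cleaved by proteases leaking from damaged cells. LYMP1-002 lymphoblastoid line, 16 hr compound treatment at 37 C, concentration-response in qHTS format; Hill-equation AC50 values.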

The nature of experiment [6]: MultiTox-Fluor Cytotoxicity Assay - LYMP1-003 - Live Cells (AID 962).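 Note: 0% = DMSO only and full loss = 92 µM tetraoctylammonium bromide; cytotoxic hits lower the live-cell protease signal.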 In outline:
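Readout: live-cell fluorescence (Ex/Em=405/510) from GF-AFC cleavage after 60 min MultiTox-Fluor reagent at room temperature. Lymphoblastoid LYMP1-003 cells, 16 hr compound treatment, 37 C. Concentration-response fitted to standard Hill equation for AC50.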

The nature of experiment [7]: Cell Viability - LYMP1-003 - Assay at 24 hr (AID 963).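 Note: plate controls were DMSO only for no effect and tetraoctylammonium bromide positive control for full effect.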 In outline:
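CellTiter-Glo luminescence (intracellular ATP) read after 24 hr, 37 C compound exposure of 2500 LYMP1-003 human lymphoblastoid cells/well in complete medium; qHTS concentration series; AC50 via standard Hill equation.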

Experiment [8] can be described thus: Cell Viability - LYMP2-003 (AID 965).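 Note: cells exposed to compounds for 24 h before reading; 0% = DMSO only and full effect = 92 µM tetraoctylammonium bromide; nearly all actives have a fitted effect of over 50% in size.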 In outline: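 CellTiter-Glo luminescence quantified ATP loss after 24 h compound treatment of LYMP2-003 lymphoblastoid cells at 37 C. Titration series were fitted with the standard Hill equation to give AC50.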
Experiment [9] is described as follows: Cell Viability - LYMP2-005 (AID 967).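 Note: plate controls were DMSO only for no effect and 92 µM tetraoctylammonium bromide control for full effect.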 In outline: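 LYMP2-005 human lymphoblastoid cells (2500/well) were treated with compounds for 24 h at 37 C. Intracellular ATP was then measured by CellTiter-Glo luminescence after 30 min at room temperature. AC50 values came from Hill-equation fits of qHTS concentration-response data.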
Experiment [10] can be described thus: Cell Viability - LYMP2-011 (AID 969).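 Note: 0% = DMSO only and full inhibition = 92 µM tetraoctylammonium bromide; nearly all actives have a fitted effect of over 60% in size.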 An outline of the steps: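 Luminescent ATP read-out (CellTiter-Glo, 30 min RT) after 24 hr compound exposure at 37 C in human lymphoblastoid cells, 2500 cells/well. Decreasing ATP indicates cytotoxicity; AC50 from standard Hill fit.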
The nature of experiment [11]: Cell Viability - LYMP2-013 (AID 970).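 Note: 0% = DMSO only and full inhibition = tetraoctylammonium bromide control; nearly all actives have a fitted effect of over 55% in size.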 In outline: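 CellTiter-Glo luminescence (cellular ATP) read after 30 min at RT. Cells: human lymphoblastoid line, 2500/well, 24 hr compound exposure at 37 C. Tetraoctylammonium bromide positive control; AC50 via standard Hill fit of qHTS titrations.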
Experiment [12] is described as follows: Cell Viability - LYMP2-015 (AID 971).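 Note: 0% = DMSO only and full effect = 92 µM tetraoctylammonium bromide; nearly all actives have a fitted effect of over 55% in size.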 An outline of the steps: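 qHTS cytotoxicity: 2500 cells/well, 5 hr 37 C, compound 24 hr 37 C, CellTiter-Glo 30 min RT, luminescence. Loss of ATP = toxicity; AC50 via standard Hill fit.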
Experiment [13] is described as follows: Cell Viability - LYMP2-025 (AID 976).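 Note: plate controls were DMSO only for no effect and tetraoctylammonium bromide control for full effect.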 In outline:
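CellTiter-Glo luminescence (cellular ATP) after 24 h compound exposure at 37 C; LYMP2-025 human lymphoblastoid cells, 2500/well, complete medium. Tetraoctylammonium bromide positive control. AC50 by Hill equation fit of qHTS concentration-response.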

The nature of experiment [14]: Cell Viability - LYMP2-006 (AID 978). Note: % is set by controls: 0 for no effect and ±100 for the full control effect; nearly all actives have a fitted effect of over 60% in size. In outline:
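Potency values are Hill-fit AC50s for decreases in intracellular ATP (CellTiter-Glo luminescence). LYMP2-006 lymphoblastoid cells, 2500 per well, were exposed to compound in complete culture medium for 24 hr at 37 C.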

The nature of experiment [15]: Cell Viability - LYMP2-008 (AID 980). Note: % is set by controls: 0 for no effect and ±100 for the full control effect; nearly all actives have a fitted effect of over 60% in size. In outline: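 Luminescent ATP read-out (CellTiter-Glo, 30 min RT) after 24 hr compound exposure at 37 C of human lymphoblastoid cells in complete medium. Decrease in ATP taken as cytotoxicity; AC50 derived by standard Hill fit of qHTS concentration-response data.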
The nature of experiment [16]: Cell Viability - LYMP1-002 - Assay at 24 hr (AID 993). Note: % is set by controls: 0 for no effect and ±100 for the full control effect. An outline of the steps: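 CellTiter-Glo luminescence (intracellular ATP) after 24 h compound exposure, 37 C, in LYMP1-002 human lymphoblastoid cells; decreased ATP taken as cytotoxicity. AC50 from standard Hill fit of concentration-response curves.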
Experiment [17] can be described thus: Cell Viability - LYMP1-002 - Assay at 40 hr (AID 994). In outline: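 qHTS cytotoxicity; 2500 cells/well, 5 hr 37 C settle, compound 40 hr 37 C. CellTiter-Glo, 30 min RT, luminescence (ATP). Concentration-response, Hill fit → AC50. Pos. ctrl tetraoctylammonium bromide.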
The target of experiment [18] is Peroxisome proliferator-activated receptor delta (Homo sapiens) (UniProt Q03181). The experiment is described as follows: qHTS assay for small molecule agonists of peroxisome proliferator-activated receptor delta signaling (AID 588534; calls by dose curve;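 note: 0% = DMSO basal wells and 100% = positive control agonist at 10 µM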). An outline of the steps: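 Titration series tested in agonist mode on beta-lactamase reporter cells; 18 hrs at 37 C after a 5 hr pre-incubation. Readout: CCF4 fluorescence, 2 hrs RT. Hill equation gives EC50 and maximal response.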
Chain of Peroxisome proliferator-activated receptor delta (Homo sapiens) (Q03181 whole entry, looked up): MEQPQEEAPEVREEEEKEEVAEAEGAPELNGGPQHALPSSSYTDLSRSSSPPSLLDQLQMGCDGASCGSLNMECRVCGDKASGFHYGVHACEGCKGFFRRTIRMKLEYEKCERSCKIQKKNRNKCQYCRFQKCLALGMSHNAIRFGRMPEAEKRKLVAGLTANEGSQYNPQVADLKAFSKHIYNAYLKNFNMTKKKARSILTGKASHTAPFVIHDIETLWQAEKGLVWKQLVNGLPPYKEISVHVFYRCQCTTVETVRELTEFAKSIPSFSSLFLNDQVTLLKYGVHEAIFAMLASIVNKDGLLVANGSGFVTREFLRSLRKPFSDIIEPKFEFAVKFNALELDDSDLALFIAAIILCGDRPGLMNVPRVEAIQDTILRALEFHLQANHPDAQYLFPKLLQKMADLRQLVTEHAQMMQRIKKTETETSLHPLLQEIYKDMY
On the technique in general: Quantitative high-throughput screening tests each substance at several concentrations.

Experiment [19] has as its target Peroxisome proliferator-activated receptor alpha (Homo sapiens) (UniProt Q07869). Put plainly: qHTS assay for small molecule agonists of the peroxisome proliferator-activated receptor alpha (PPARalpha) signaling pathway (AID 651778). Note: % of control where 0% means no effect. The following applies: PathHunter PPARalpha complementation, chemiluminescence, 6 h; active compounds read high. In outline:
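Chemiluminescence from complemented enzyme reported PPARalpha activation in cells after 6 hr of compound treatment at 37 C. The detection reagent was incubated for 60 min at room temperature, and compounds were scored as agonists.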

A short description of experiment [20]: qHTS assay for small molecule agonists of the antioxidant response element (ARE) signaling pathway measured by Nrf2-dependant transcriptional activity (AID 720636; active = well fitted curve in the direction sought with a large enough effect in the repeat runs; an effect the other way counts as inactive or inconclusive; note: % of control where 0% means no effect). An outline of the steps: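 ARE-luc HepG2 cells carrying an Nrf2-responsive luciferase reporter were plated in medium with 1% dialyzed FBS, left 6 hr at 37 C to attach, then exposed to compound for 16 hr. Luciferase luminescence was read after ONE-Glo addition.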

Each structure is given as a SMILES string. “And” between values parts separate entries of the source, which are not always exact repeats. Equal entries are not always repeated. A number with no mark means an inactive call. Inconclusive results are not listed. The source made the active and inactive calls. Unless noted, calls come from the whole dose curve; as a rule, active = well fitted curve in the direction sought with a large enough effect; inconclusive = small, poorly fitted or top-dose-only effect, or another doubt; inactive = no such curve, though single readings can be large; an effect the other way counts as inactive or inconclusive.

Chain of Peroxisome proliferator-activated receptor alpha (Homo sapiens) (Q07869 whole entry, looked up): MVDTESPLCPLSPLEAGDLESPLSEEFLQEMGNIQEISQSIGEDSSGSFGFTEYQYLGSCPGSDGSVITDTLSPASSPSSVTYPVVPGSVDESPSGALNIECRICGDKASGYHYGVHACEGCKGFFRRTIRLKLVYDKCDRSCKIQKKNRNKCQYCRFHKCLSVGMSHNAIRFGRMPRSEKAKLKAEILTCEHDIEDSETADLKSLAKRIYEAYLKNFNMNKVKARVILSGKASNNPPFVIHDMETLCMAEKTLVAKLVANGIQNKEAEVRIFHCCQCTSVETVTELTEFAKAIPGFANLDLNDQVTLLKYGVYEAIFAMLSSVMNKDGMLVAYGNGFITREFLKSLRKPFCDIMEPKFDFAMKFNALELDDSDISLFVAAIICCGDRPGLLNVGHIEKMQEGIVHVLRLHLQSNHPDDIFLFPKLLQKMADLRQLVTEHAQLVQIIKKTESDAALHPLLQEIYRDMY

For `CC(O)CCl` (centres undefined), in experiment [1], the activity change, negative = cytotoxicity was 5.86%. Moreover, the compound was classed as inactive in experiment [2], in [3], in [4], in experiment [18] and in experiment [20]. Besides, the Potency entry in experiment [5], in [6], in [7], in experiment [8], in experiment [9] and in experiment [10] was “inactive” each time. In addition, the Potency entry in experiment [11], in [12], in experiment [13], in experiment [14], in experiment [15] and in experiment [16] was “inactive” throughout. In addition, the Potency entry in [17] is “inactive”. Besides, the max response in [19] is -0.405% and -1.63%.
Take `Brc1ccc(Oc2cc(Br)c(Br)cc2Br)c(Br)c1`: the activity change, negative = cytotoxicity in experiment [1] was -86.7% (active) and -80.4% (active). Moreover, the call in experiment [2], in experiment [3], in [4], in experiment [18] and in [20] was inactive. In addition, the Potency result in [5], in experiment [6], in experiment [7], in experiment [8], in experiment [9] and in experiment [10] was “inactive” throughout. Moreover, the Potency result in experiment [11], in experiment [12], in [13], in experiment [14], in experiment [15] and in [16] was “inactive” throughout. Further, the Potency entry in experiment [17] was “inactive”. For the same compound, the max response in experiment [19] is 8.87% and 4.12% and 3.75%.
As to `c1ccc2c(c1)CCCC2`, the activity change, negative = cytotoxicity in experiment [1] is 9.97%. The compound was classed as inactive in experiment [2], in experiment [3], in [4] and in [20]. Also, the Potency result in experiment [5], in experiment [6], in experiment [7], in experiment [8], in [9] and in [10] was “inactive” throughout. The Potency entry in [11], in experiment [12], in experiment [13], in experiment [14], in [15] and in experiment [16] was “inactive” in each case. The Potency result in experiment [17] is “inactive”. Besides, the max response in experiment [19] is -0.424%.
`C=CC1CC=CCC1` (centres undefined): the activity change, negative = cytotoxicity in experiment [1] is 0.971%. Besides, the call in experiment [2], in [3], in experiment [4], in [18] and in [20] was inactive. In addition, the Potency result in experiment [5], in experiment [6], in [7], in experiment [8], in experiment [9] and in experiment [10] was “inactive” in each case. Besides, the Potency result in experiment [11], in [12], in experiment [13], in experiment [14], in experiment [15] and in experiment [16] was “inactive” each time. For the same compound, the Potency result in [17] is “inactive”. Besides, the max response in experiment [19] was -0.264% and -1.89%.
Consider `Cc1cccc(C#N)c1`, for which the activity change, negative = cytotoxicity in [1] was -2.18%. For the same compound, the compound was classed as inactive in [2], in [3], in experiment [4], in experiment [18] and in experiment [20]. In addition, the Potency result in experiment [5], in experiment [6], in [7], in [8], in experiment [9] and in experiment [10] was “inactive” in each case. For the same compound, the Potency entry in experiment [11], in experiment [12], in experiment [13], in [14], in experiment [15] and in experiment [16] was “inactive” in each case. Further, the Potency entry in experiment [17] is “inactive”. Besides, the max response in [19] was -0.3%.
In the case of `O=[N+]([O-])c1cccc2ccccc12`, in [1], the activity change, negative = cytotoxicity is 2.46%. Also, the call in experiment [2], in experiment [3], in experiment [4], in experiment [18] and in experiment [20] was inactive. For the same compound, the Potency result in experiment [5], in experiment [6], in [7], in [8], in experiment [9] and in experiment [10] was “inactive” in each case. The Potency result in [11], in experiment [12], in [13], in experiment [14], in experiment [15] and in [16] was “inactive” each time. Moreover, the Potency result in experiment [17] was “inactive”. Further, the max response in experiment [19] is -0.448% and 0.96%.

The record behind these values is PubChem BioAssay (NCATS).
